Results as given in PubChem BioAssay (NCI).
Compounds without any hit were thinned out: in the full panel of roughly 83,000, 20% have a hit.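 Each cell line was grown in a 96-well plate and treated with one concentration of compound for 48 hours. Values below 10 were considered active.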 Calls of active or inactive are those of the source.

tested on: NCI-H460 lung; assay: NCI-60 one-dose screen, 48 h (100 = growth as untreated, 0 = no growth, -100 = all killed); details: 10 µM unless noted

| Compound | growth |
| --- | --- |
| COc1cc(C=C2c3ccccc3C(=O)c3ccccc32)ccc1OCCCCOc1cc2c(cc1OC)C(=O)N1CCCC1C=N2 (stereo unspecified) | -77% (active) |
| C[CH2][Sn]([Cl])([Cl])[CH2]C.Oc1ccccc1C=NCCN=Cc1ccccc1O | 107% (inactive) |
| COc1ccc(O)c(CNC(=O)CN2CCCC2=O)c1 | 97.5% (inactive) |
| CCOC(=O)C(Cc1ccc(N(CCCl)CCCl)cc1)NC(=O)C(CC(C)C)NC(C)=O (stereo unspecified) | 1.65% (active) |
| C[C@]12CC[C@H]3[C@@H](CC[C@]4(O)C[C@@H](O[C@@H]5O[C@H](CO)[C@@H](O[C@@H]6OC[C@@H](O)[C@H](O)[C@H]6O)[C@H](O)[C@H]5O)CC[C@]34C=O)[C@@]1(O)CC[C@@H]2C1=CC(=O)OC1 | -9.57% (active) |
| Clc1ccc2nnnn2n1 | 20.7% (inactive) |
| CC1(C)N=C(N)N=C(N)N1c1ccc(CCCCc2ccc(Cl)c(S(=O)(=O)F)c2)c(Cl)c1 | 16.3% (inactive) |
| CC(=O)[O][Hg][c]1c(N)c(C)cc(C)c1F | 43.8% (inactive) |
| O=C(NCCN1CC1)C(=O)NCCN1CC1 | 58% (inactive) |
| [Au+].[N-]=C=O.c1ccc(CN2[CH-]N(Cc3ccccc3)C(c3ccccc3)=C2c2ccccc2)cc1 | 98.5% (inactive) |
| O=C(O)CNC(=O)C(Cl)(Cl)Cl | 96.2% (inactive) |
| N#C[Se]Cc1cc(-c2ccccc2)n(-c2ccc(S(N)(=O)=O)cc2)n1 | -56.8% (active) |
| CCCCCC1(CCBr)C(=O)NC(=O)NC1=O | 108% (inactive) |
| O=C(O)C(O)C(O)C1[O][Sb]([c]2ccc([N+](=O)[O-])cc2)[O]C1CO (stereo unspecified) | 100% (inactive) |
| O=Cc1cn(Cc2ccc(Cl)cc2)c2ccccc12 | 5.05% (active) |
| COc1cc(NC(C)CCCNC2CN3CCC2CC3)c2ncccc2c1 (stereo unspecified) | 106% (inactive) |
| Cc1ccc(C(=O)NCCCOc2ccc(N)cc2Cl)cc1S(=O)(=O)F | 102% (inactive) |
| CC(=O)OCC1O[C@@H]([S-])C(OC(C)=O)[C@H](OC(C)=O)[C@@H]1OC(C)=O.[Au+].c1ccc(CN2[CH-]N(Cc3ccccc3)C(c3ccccc3)=C2c2ccccc2)cc1 | 62% (inactive) |
| O=C(Nc1ccc(Cl)cc1)Nc1nccs1 | 21% (inactive) |
| Clc1ccc(COC(Cn2ccnc2)c2ccc(Cl)cc2Cl)cc1 (stereo unspecified) | 33.2% (inactive) |
| CC1CCCC(C[N+](C)(C)C)C1=O (stereo unspecified) | 117% (inactive) |
| CC(=O)/C=C/c1ccc2c(c1)OCO2 | 107% (inactive) |
| O=C(O)c1ccc([S-])cc1.[Au+].c1ccc(CN2[CH-]N(Cc3ccccc3)C(c3ccccc3)=C2c2ccccc2)cc1 | -29% (active) |

tested on: HOP-92 NSCLC; assay: as above; details: 10 µM unless noted

| Compound | growth |
| --- | --- |
| COc1cc(NCCCN=C(N)N)c2ncccc2c1 | 56.7% (inactive) |
| ClCCN(CCCl)c1nc(Cl)c(C2CC(c3ccccc3)=NN2c2cc(Cl)cc(Cl)c2)s1 (stereo unspecified) | 113% (inactive) |
| CCCCCCCC(=O)OCC(=O)[C@]1(O)Cc2c(O)c3c(c(O)c2[C@@H](OC2CC(N)C(O)C(C)O2)C1)C(=O)c1c(OC)cccc1C3=O (stereo partly specified) | -73.5% (active) |
| COC[C@@H]1C[C@@]2(C)[C@@H](CC[C@@H]3[C@@H]2CC[C@@]2(C)[C@H]3CC[C@]2(C)O)CC1=O | 100% (inactive) |
| C[C@]12CC[C@@H]3c4ccc(Oc5nc(N6CC6)nc(N6CC6)n5)cc4CC[C@H]3[C@@H]1CCC2=O | 104% (inactive) |
| O=C1OCC2=C1C(c1ccccc1)c1cc3c(cc1N2)OCO3 (stereo unspecified) | 30.8% (inactive) |
| CCC1(C)CC(CCNCc2ccccc2O)(c2ccc(C)cc2)CCO1 (stereo unspecified) | 105% (inactive) |
| ClCCN(CCCl)Cc1ccc(Nc2ccnc3cc(Cl)ccc23)cc1 | -4.98% (active) |
| c1ccc(Nc2nc(-c3ccccc3)c[se]2)cc1 | 59.8% (inactive) |
| CCN(CC)CCOC(=O)C(OC(C)C)(c1ccccc1)c1ccccc1 | 80.1% (inactive) |
| CCCc1cc(O)c2c3c(c(=O)oc2c1)CN(C)CC3 | 81.6% (inactive) |
| ClCCN(CCCl)c1ccc(/C=N/Nc2ncnc3nc[nH]c23)cc1 | 81.3% (inactive) |
| CCC1(C(C)C)C(=O)NC(=S)NC1=O | 91.5% (inactive) |
| CC(C)(N)Cc1ccccc1 | 87.8% (inactive) |
| CC1(C)N=C(N)N=C(N)N1c1cccc(CCCCc2ccc(Cl)c(S(=O)(=O)F)c2)c1 | 41.3% (inactive) |
| COc1cc(C=C2c3ccccc3C(=O)c3ccccc32)ccc1OCCCCOc1cc2c(cc1OC)C(=O)N1CCCC1C=N2 (stereo unspecified) | -59.4% (active) |
| C[CH2][Sn]([Cl])([Cl])[CH2]C.Oc1ccccc1C=NCCN=Cc1ccccc1O | 95.2% (inactive) |
| COc1ccc(O)c(CNC(=O)CN2CCCC2=O)c1 | 86.1% (inactive) |
| CCOC(=O)C(Cc1ccc(N(CCCl)CCCl)cc1)NC(=O)C(CC(C)C)NC(C)=O (stereo unspecified) | 24.6% (inactive) |

| Compound | growth |
| --- | --- |
| C[C@]12CC[C@H]3[C@@H](CC[C@]4(O)C[C@@H](O[C@@H]5O[C@H](CO)[C@@H](O[C@@H]6OC[C@@H](O)[C@H](O)[C@H]6O)[C@H](O)[C@H]5O)CC[C@]34C=O)[C@@]1(O)CC[C@@H]2C1=CC(=O)OC1 | 43.7% (inactive) |
| Clc1ccc2nnnn2n1 | -3.54% (active) |
| CC1(C)N=C(N)N=C(N)N1c1ccc(CCCCc2ccc(Cl)c(S(=O)(=O)F)c2)c(Cl)c1 | -0.0536% (active) |
| CC(=O)[O][Hg][c]1c(N)c(C)cc(C)c1F | 12.1% (inactive) |
| O=C(NCCN1CC1)C(=O)NCCN1CC1 | 103% (inactive) |
| [Au+].[N-]=C=O.c1ccc(CN2[CH-]N(Cc3ccccc3)C(c3ccccc3)=C2c2ccccc2)cc1 | 81.4% (inactive) |
| O=C(O)CNC(=O)C(Cl)(Cl)Cl | 87.2% (inactive) |
| N#C[Se]Cc1cc(-c2ccccc2)n(-c2ccc(S(N)(=O)=O)cc2)n1 | -61.3% (active) |
| CCCCCC1(CCBr)C(=O)NC(=O)NC1=O | 85.1% (inactive) |
| O=C(O)C(O)C(O)C1[O][Sb]([c]2ccc([N+](=O)[O-])cc2)[O]C1CO (stereo unspecified) | 102% (inactive) |
| O=Cc1cn(Cc2ccc(Cl)cc2)c2ccccc12 | 76.4% (inactive) |
| COc1cc(NC(C)CCCNC2CN3CCC2CC3)c2ncccc2c1 (stereo unspecified) | 46.6% (inactive) |
| Cc1ccc(C(=O)NCCCOc2ccc(N)cc2Cl)cc1S(=O)(=O)F | 96.6% (inactive) |
| CC(=O)OCC1O[C@@H]([S-])C(OC(C)=O)[C@H](OC(C)=O)[C@@H]1OC(C)=O.[Au+].c1ccc(CN2[CH-]N(Cc3ccccc3)C(c3ccccc3)=C2c2ccccc2)cc1 | -7.44% (active) |
| O=C(Nc1ccc(Cl)cc1)Nc1nccs1 | 38.6% (inactive) |
| Clc1ccc(COC(Cn2ccnc2)c2ccc(Cl)cc2Cl)cc1 (stereo unspecified) | 26% (inactive) |
| CC1CCCC(C[N+](C)(C)C)C1=O (stereo unspecified) | 83.8% (inactive) |
| CC(=O)/C=C/c1ccc2c(c1)OCO2 | 89% (inactive) |
| O=C(O)c1ccc([S-])cc1.[Au+].c1ccc(CN2[CH-]N(Cc3ccccc3)C(c3ccccc3)=C2c2ccccc2)cc1 | -45% (active) |
